This note sets out measurements from PubChem BioAssay.

A short description of assay [1]: sensitizers of A549 cells to miR-34 induction, primary screen, imaging, A549 dox-inducible miR-34, nuclei and caspase counts (AID 1347080;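 active = compounds whose cell count with miR-34 switched on is under 0.7 times the count with it off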). The settings on record: A549 miR-34 inducible, Hoechst nuclei count, 48 h.
Assay [2] is described as follows: survival rescue of mitochondrial mutant cells in low glucose, primary screen, MELAS cybrids, Rieske KO mouse fibroblasts, CellTiter-Glo (AID 1508586).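 Also: z relative to plate mean and SD of compound and empty wells.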 On the technique in general: Cellular ATP, detected with luciferase, serves as a proxy for viable cell number.
[3] abbreviates: stronger effect = lower value, cell number ratio, induced over uninduced.
Where [4] appears, read: measured here: relative caspase fold change +Dox/-Dox.
The mark [5] stands for this setting: measured here: total cells with miR-34 induction, stronger effect = lower value.
[6] abbreviates: measured here: total cells without miR-34 induction.
Setting [7] is: MELAS cybrid survival, CellTiter-Glo 48 h, stronger effect = higher value.
The mark [8] stands for this setting: Rieske KO mouse fibroblast survival, CellTiter-Glo 72 h.

Activity calls are given as the source filed them.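 The calls were made as follows, unless noted: active = mean z-score across replicates of 1.96 or higher in either the MELAS or the Rieske mutant cell line; inactive = the rest.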
Also: test concentration not given here.

Regarding `CC1(C)C(OC2OC(C(=O)O)C(O)C(O)C2OC2OC(C(=O)O)C(O)C(O)C2O)CC[C@@]2(C)[C@H]1CC[C@]1(C)[C@H]2C(=O)C=C2[C@H]3C[C@@](C)(C(=O)O)CC[C@]3(C)CC[C@]21C` (stereo not given in full), the fold change was 0.916 (inactive) in assay [1] (setting [3]) and 0.946 in assay [1] (setting [4]). The cell count was 8230 in assay [1] (setting [5]) and 8990 in assay [1] (setting [6]). The results for the z-score in assay [2] (setting [7]) and in assay [2] (setting [8]) were -0.0747 (inactive) and -0.803, respectively.
Turning to `CC1CC[C@H]2C(C)C(O)O[C@H]3O[C@@]4(C)CC[C@@H]1[C@]32OO4` (stereo not given in full), the figures for the fold change in assay [1] (setting [3]) and in assay [1] (setting [4]) were 0.953 (inactive) and 0.983, respectively. Further, the cell count in assay [1] (setting [5]) was 4540; in assay [1] (setting [6]), 4770. Further, the z-score in assay [2] (setting [7]) is -0.379 (inactive); in assay [2] (setting [8]), 0.102.
In the case of `FC(F)(F)c1ccc(C=Cc2nc(COc3ccc(CCCCn4ccnn4)cc3)co2)cc1`, the fold change in assay [1] (setting [3]) was 0.766 (inactive); in assay [1] (setting [4]) it was 1.23. For the same molecule, the cell count in assay [1] (setting [5]) stood at 4190; in assay [1] (setting [6]) it was 5470. The figures for the z-score in assay [2] (setting [7]) and in assay [2] (setting [8]) were -0.189 (inactive) and -0.508, respectively.
In the case of `CC(CCC(=O)O)[C@@H]1CC[C@H]2[C@@H]3C(O)C[C@@H]4CC(O)CC[C@]4(C)[C@@H]3CC[C@]12C` (stereo not given in full), the fold change was 0.828 (inactive) in assay [1] (setting [3]) and 0.703 in assay [1] (setting [4]). Moreover, the cell count in assay [1] (setting [5]) amounted to 7430; in assay [1] (setting [6]), 8980. Further, the z-score was -0.242 (inactive) in assay [2] (setting [7]) and 0.0686 in assay [2] (setting [8]).
Regarding `O=c1[nH]c(=O)n(C2CC(O)C(CO)O2)cc1C(F)(F)F` (stereo not given), the fold change in assay [1] (setting [3]) was 1.15 (inactive); in assay [1] (setting [4]), 0.574. In addition, the cell count was determined as 1670 in assay [1] (setting [5]) and 1450 in assay [1] (setting [6]). Further, the z-score is -0.198 (inactive) in assay [2] (setting [7]) and -0.513 in assay [2] (setting [8]).
As to `Cc1ccc(S(=O)(=O)C=CC#N)cc1`, the fold change in assay [1] (setting [3]) was 0.909 (inactive); in assay [1] (setting [4]), 0.678. Moreover, the figures for the cell count in assay [1] (setting [5]) and in assay [1] (setting [6]) were 7140 and 7850, respectively. The z-score in assay [2] (setting [7]) was -0.499 (inactive); in assay [2] (setting [8]), -0.608.
For `CCC1OC(=O)CC(O)C(C)C(OC2OC(C)C(O)C(N(C)C)C2O)C(CCN2CC(C)CC(C)C2)CC(C)C(=O)C=CC(C)=CC1COC1OC(C)C(O)C(OC)C1OC` (stereo not given), the fold change in assay [1] (setting [3]) is 0.924 (inactive); in assay [1] (setting [4]) it was 0.808. The values for the cell count in assay [1] (setting [5]) and in assay [1] (setting [6]) were 8240 and 8920, respectively. Also, the z-score in assay [2] (setting [7]) was -0.194 (inactive); in assay [2] (setting [8]) it was -0.165.
Take `COc1cc(=C2C=c3ccccc3=N2)[nH]c1=Cc1[nH]c(C)cc1C`: the fold change was 1.1 (inactive) in assay [1] (setting [3]) and 0.895 in assay [1] (setting [4]). In addition, the cell count in assay [1] (setting [5]) stood at 1770; in assay [1] (setting [6]) it was 1620. Also, the z-score in assay [2] (setting [7]) is 2.25 (active); in assay [2] (setting [8]), -2.31.
For `CCOC(=O)C(CCc1ccccc1)NC1CCCN2CCCC(C(=O)O)N2C1=O` (stereo not given), the fold change was 0.927 (inactive) in assay [1] (setting [3]) and 0.673 in assay [1] (setting [4]). Besides, the cell count in assay [1] (setting [5]) stood at 7550; in assay [1] (setting [6]) it was 8150. Further, the z-score in assay [2] (setting [7]) was -0.275 (inactive); in assay [2] (setting [8]), -0.0266.
In the case of `CC(C)N(CCCNC(=O)Nc1ccc(C(C)(C)C)cc1)CC1OC(n2cc(Br)c3c(N)ncnc32)C(O)C1O` (stereo not given), the fold change was 0.844 (inactive) in assay [1] (setting [3]) and 1.16 in assay [1] (setting [4]). The cell count in assay [1] (setting [5]) came out at 7150; in assay [1] (setting [6]), 8480. Also, the figures for the z-score in assay [2] (setting [7]) and in assay [2] (setting [8]) were -0.128 (inactive) and -0.178, respectively.
On to `O=C(C=Cn1cnc(-c2cc(C(F)(F)F)cc(C(F)(F)F)c2)n1)NNc1cnccn1`, for which the fold change in assay [1] (setting [3]) is 1.07 (inactive); in assay [1] (setting [4]), 0.543. In addition, the cell count in assay [1] (setting [5]) is 2320; in assay [1] (setting [6]) it was 2170. For the same molecule, the z-score is -0.213 (inactive) in assay [2] (setting [7]) and -7.28 in assay [2] (setting [8]).
`O=C(O)C1OC(Oc2cc3oc(-c4ccccc4)cc(=O)c3c(O)c2O)C(O)C(O)C1O` (stereo not given): the fold change was 0.916 (inactive) in assay [1] (setting [3]) and 1.12 in assay [1] (setting [4]). Moreover, the cell count in assay [1] (setting [5]) came to 7800; in assay [1] (setting [6]), 8520. The values for the z-score in assay [2] (setting [7]) and in assay [2] (setting [8]) were -0.174 (inactive) and 0.279, respectively.
With `O=C(c1cccc(Cl)c1F)N1CCN(Cc2cccc(Nc3nccs3)n2)CC1`, the fold change is 0.822 (inactive) in assay [1] (setting [3]) and 4.5 in assay [1] (setting [4]). Besides, the cell count was determined as 2250 in assay [1] (setting [5]) and 2740 in assay [1] (setting [6]). Also, the z-score in assay [2] (setting [7]) was -0.421 (inactive); in assay [2] (setting [8]), -0.143.
Regarding `O=C(CSc1nc2c(c(=O)n1-c1ccccc1)SCC2)Nc1ccc(-c2ccccc2)cn1`, the fold change was 0.945 (inactive) in assay [1] (setting [3]) and 0.349 in assay [1] (setting [4]). Also, the cell count in assay [1] (setting [5]) came out at 7310; in assay [1] (setting [6]) it was 7740. Besides, the z-score in assay [2] (setting [7]) was -0.49 (inactive); in assay [2] (setting [8]), 0.404.
Regarding `OCc1ccccc1OC1OC(CO)C(O)C(O)C1O` (stereo not given), the fold change in assay [1] (setting [3]) is 0.944 (inactive); in assay [1] (setting [4]) it was 0.784. Besides, the cell count in assay [1] (setting [5]) came to 9350; in assay [1] (setting [6]) it was 9900. Moreover, the z-score in assay [2] (setting [7]) was -0.348 (inactive); in assay [2] (setting [8]) it was 0.733.
